# Source: PubChem (several laboratories)
# TROY NFkB inh: inhibitors of TROY-driven NF-kB signaling, primary screen, Q293 LMP1-TROYcd cells, NF-kB luciferase, uHTS. Q293 LMP1-TROYcd NF-kB luciferase reporter, 4 h. inhibition, % at 10 µM. 360,000 compounds, 0.98% hits;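 active means compounds whose plate-normalised and pattern-corrected inhibition of the luciferase reporter signal at the single screening dose is 50% or more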
# TWEAK-Fn14 inh: inhibitors of TWEAK-Fn14 signaling, primary screen, luciferase reporter cells, uHTS | TWEAK-stimulated Fn14 reporter cells, luciferase luminescence, 8 h | 360,000 compounds, 2% hits | AID 1159606, 2016 | inhibition, % at 10 µM; in the data active means inhibition above about 50%
# LGR2 inh: inhibitors of bursicon-induced LGR2 CRE-luciferase signal, primary screen, cell-based, HEK293, CRE-luciferase reporter, bursicon stimulation. inhibition, % at 9.99 µM. Drosophila bursicon receptor LGR2 (rickets). bursicon-stimulated, 4 h. 380,000 compounds, 0.35% hits. AID 720647, 2013;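 active means drop in luminescence signal, shown as inhibition above about 50% in the replicate tests, limit read from the data, passing the limit was not always enough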;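 further: agonist challenge used bursicon conditioned medium at about half maximal strength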
# HSP90 refold inh: HSP90 inhibitors, primary screen, cell lysate, luminescence | Heat shock protein HSP 90 (rabbit reticulocyte lysate; luciferase refolding) | Rabbit reticulocyte lysate, luciferase refolding luminescence, 3 h | inhibition, % at 5.6 µM | 290,000 compounds, 0.91% hits;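 active means inhibition above the screen-wide mean plus 3 SD, computed separately per campaign, cut at about 16% in these data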;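 further: 0% = DMSO wells and 100% = 60 µM geldanamycin wells; inhibitors lower the luminescence because luciferase stays unfolded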
# HSP90 inh confirm: HSP90 inhibitors, confirmation, cell lysate, luminescence; 2,300 compounds, 64% hits; shares compounds with HSP90 refold inh; inhibition, % at 5.9 µM; rabbit reticulocyte lysate, luciferase refolding luminescence, 3 h; in the data active means inhibition above about 18%;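 further: 0% = vehicle wells and 100% = reference inhibitor wells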
# FLuc counter: firefly luciferase inhibitors, HSP90 counter-screen, confirmation, artefact control for HSP90 inhibitor project, biochemical, luminescence, triplicate; shares compounds with HSP90 refold inh; inhibition, % at 5.9 µM; AID 1847, 2009; purified native firefly luciferase; 2,300 compounds, 48% hits;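 active means inhibition above the mean inhibition of all tested sample wells plus 3 SD, cut at about 10% in these data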;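 further: 0% = DMSO with luciferase and 100% = wells lacking luciferase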
# Target sequence (P08659 whole entry, looked up): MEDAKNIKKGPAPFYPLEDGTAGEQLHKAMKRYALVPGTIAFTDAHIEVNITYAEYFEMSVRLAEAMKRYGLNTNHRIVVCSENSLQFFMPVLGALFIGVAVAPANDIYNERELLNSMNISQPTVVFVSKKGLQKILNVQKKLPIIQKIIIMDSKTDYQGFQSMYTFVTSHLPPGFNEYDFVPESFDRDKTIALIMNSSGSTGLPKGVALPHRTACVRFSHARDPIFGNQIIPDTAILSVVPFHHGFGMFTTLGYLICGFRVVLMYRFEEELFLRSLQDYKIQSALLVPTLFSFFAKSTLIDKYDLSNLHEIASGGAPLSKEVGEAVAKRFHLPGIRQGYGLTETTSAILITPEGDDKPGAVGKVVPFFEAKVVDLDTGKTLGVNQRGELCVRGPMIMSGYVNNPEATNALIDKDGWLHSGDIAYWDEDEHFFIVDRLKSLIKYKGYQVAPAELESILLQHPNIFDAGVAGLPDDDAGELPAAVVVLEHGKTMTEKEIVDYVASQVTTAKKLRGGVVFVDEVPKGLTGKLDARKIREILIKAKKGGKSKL
# * marks the source's active call; other numbers are inactive results; ? = inconclusive; . = no result shown. Most compounds without a hit are left out; they make up all but 2.2% or so of the library.
SMILES,TROY NFkB inh,TWEAK-Fn14 inh,LGR2 inh,HSP90 refold inh,HSP90 inh confirm,FLuc counter
COc1ccc(NC(=O)Nc2ccc3c(c2)C(=O)N([C@@H](C)CO)C[C@@H](C)[C@H](CN(C)Cc2ccc4c(c2)OCO4)OCCCC[C@H](C)O3)cc1,.,.,12,.,.,.
N#Cc1nc(-c2cccc3ccccc23)oc1N1CCCCC1,-50,-57,.,21*,0,-12
COC(=O)c1ccc(COc2ccc3c(C)c(C)c(=O)oc3c2)o1,-59,-40,-113,18*,76*,-17
Cc1noc(C)c1NC(=O)Nc1ccc2c(c1)C(=O)N([C@@H](C)CO)C[C@H](C)[C@H](CN(C)S(=O)(=O)c1ccc(F)cc1)OCCCC[C@@H](C)O2,.,.,3,.,.,.
O=C(O)CC1SC(N/N=C/c2ccc(Br)cc2)NC1=O (stereo unspecified),-11,7,10,17*,24*,-10
Cc1ccc(NCc2nc3ccccc3n2C)c(C)c1,-66,42,1,28*,45*,39*
Cc1cc(C)c(NC(=O)c2cc(S(=O)(=O)N3CCOCC3)ccc2F)c(C)c1,13,4,17,-3,.,.
Cc1ccc(-c2cn(-c3ccccc3)c(=S)[nH]2)cc1C,50,68*,-25,19*,27*,15*
O=C(Nc1ccc2ccccc2c1)c1ccc(Cl)cc1Cl,9,24,-4,17*,37*,20*
O=C(Cc1nc2ccccc2[nH]1)c1cccc([N+](=O)[O-])c1,8,-10,?,20*,27*,5
COc1cccc(-c2ccc([C@H]3[C@@H](C#N)N(C(=O)c4ccccn4)[C@H]3CO)cc2)c1,.,.,4,.,.,.
CNC[C@@H]1Oc2ccc(NS(=O)(=O)c3ccc(C)cc3)cc2CC(=O)N([C@H](C)CO)C[C@H]1C,.,.,-2,.,.,.
O=C(CNS(=O)(=O)c1ccc(Br)s1)NCc1ccccc1,-16,15,-11,17*,-3,-5
C[C@@H]1CCCCO[C@H](CN(C)C(=O)Nc2ccc(F)cc2)[C@H](C)CN([C@@H](C)CO)C(=O)c2cc(NC(=O)Nc3ccc4c(c3)OCO4)ccc2O1,.,.,18,.,.,.
Cc1ccc(C(=O)C2CCNCC2)cc1,-13,-6,.,0,.,.
C/C(=N\NC(=O)c1cc2ccccc2cc1O)c1cccs1,-8,53*,-36,22*,34*,38*
CNC[C@H]1Oc2ccc(NC(=O)Cn3cnnn3)cc2C(=O)N([C@H](C)CO)C[C@@H]1C,.,.,9,.,.,.
c1ccc(-c2nnc(-c3ccccn3)s2)nc1,28,81*,60*,35*,64*,44*
Cc1c(C)c2ccc(OCc3ccc(C(=O)O)o3)c(C)c2oc1=O,-62,49,.,75*,87*,45*
Cc1ccc(Cl)cc1Nc1nc(-c2sc(NC(=O)c3ccco3)nc2C)cs1,10,18,4,10,.,.
CC(C)(C)NC(=O)CN(c1cccc([N+](=O)[O-])c1)S(=O)(=O)c1ccccc1,1,3,11,23*,-10,-10
COc1ccc(Cl)cc1NC(=O)C/C(C)=N/NC(=O)c1ccccc1[N+](=O)[O-],-4,-4,13,4,.,.
O=C(O)CSc1nnc(NC(=O)c2ccc3c(c2)OCO3)s1,11,28,27,26*,26*,-8
CN1C(=O)c2cc(NC(=O)c3ccccc3)ccc2OC[C@@H]2O[C@@H](CC(=O)NCC3CC3)CC[C@@H]21,.,.,5,.,.,.
COc1ccccc1NC(=O)N1CC(=O)N2[C@H](CO)[C@@H](c3ccc(C#CC(C)C)cc3)[C@H]2C1,.,.,6,.,.,.
SMILES,TROY NFkB inh,TWEAK-Fn14 inh,LGR2 inh,HSP90 refold inh,HSP90 inh confirm,FLuc counter
O=C(Nc1cccc(-c2ccc(N3CCOCC3)nn2)c1)c1ccccc1,-70,-34,-28,.,.,.
COc1ccc(C(=O)Nn2c(SCC(=O)NCc3ccccc3)nc3ccccc3c2=O)cc1,78*,85*,.,68*,50*,49*
CC(C)NC(=O)Nc1ccc2c(c1)C(=O)N([C@@H](C)CO)C[C@@H](C)[C@@H](CN(C)Cc1ccc(Oc3ccccc3)cc1)O2,.,.,-16,.,.,.
O=C(Nc1cccc(Cl)c1)Nc1cccc(C(=O)O)c1,-51,-3,?,51*,69*,63*
COc1cccc(S(=O)(=O)N[C@@H]2C=C[C@H](CC(=O)NCc3ccc(F)cc3)O[C@@H]2CO)c1,.,.,2,.,.,.
CCCNC(=O)c1cc2c(c(-c3cccc(-c4cccc(OC)c4)c3)n1)[C@@H](CCO)N([S@](=O)C(C)(C)C)C2,.,.,-10,.,.,.
CCN(CC)c1ccc2cc(NC(=O)CCC(=O)O)c(=O)oc2c1,69*,91*,19,33*,36*,-31
Cc1ccc2nc(NC(=O)c3ccco3)sc2c1,62*,98*,.,45*,83*,79*
CC(=O)c1sc(NC(=O)c2ccc(C(C)(C)C)cc2)nc1C,-7,20,-41,30*,9,-5
O=C(N[C@@H]1C=C[C@H](CC(=O)N2CCOCC2)O[C@@H]1CO)c1ccccn1,.,.,8,.,.,.
COc1ccc(-c2cc3nc(C)cc(N)n3n2)cc1,10,60*,.,42*,61*,41*
COC(=O)c1sc(NC(=O)c2oc3ccccc3c2C)nc1C,-33,-30,.,55*,35*,-24
O=C(COC(=O)CCC(=O)c1ccc(F)cc1)Nc1cccc(S(=O)(=O)N2CCOCC2)c1,6,-16,-26,-2,.,.
CC1=CC(C)(C)Nc2ccc(OC(=O)c3ccco3)cc21,38,88*,-22,17*,32*,-9
CC1=CC2=NC(=O)/C(=C\c3cccn3CCOc3cc(C)ccc3C)C(=N)N2O1,15,13,20,53*,-2,-8
CO[C@H]1CN(C)C(=O)c2ccc(NC(=O)c3ccno3)cc2OC[C@@H](C)NC[C@@H]1C,.,.,3,.,.,.
C[C@@H]1CCCCO[C@H](CN(C)C(=O)Nc2ccc3c(c2)OCO3)[C@H](C)CN([C@@H](C)CO)C(=O)c2cc(NS(C)(=O)=O)ccc2O1,.,.,-4,.,.,.
Cc1cc(C)c(S(=O)(=O)/N=C2\C=C(Nc3ccc(C(=O)O)cc3)C(=O)c3ccccc32)c(C)c1,62*,96*,3,46*,79*,-9
O=C(NCc1ccco1)c1ccccc1Br,7,-2,.,19*,0,-6
COc1ccc(S(=O)(=O)N(C)C[C@@H]2Oc3ccc(NC(=O)CCN4CCOCC4)cc3C(=O)N([C@H](C)CO)C[C@@H]2C)cc1,.,.,12,.,.,.
COC(=O)c1ccc(NC(=O)C(=O)c2cccn2C)cc1,18,38,?,26*,59*,42*
CC(C)NC(=O)N(C)C[C@H]1OCCCC[C@H](C)Oc2ccc(NC(=O)NC3CCCCC3)cc2C(=O)N([C@@H](C)CO)C[C@H]1C,.,.,-5,.,.,.
O=C(C[C@@H]1CC[C@H](NS(=O)(=O)c2ccc(F)cc2)[C@@H](CO)O1)N1CCc2ccccc2C1,.,.,29,.,.,.
Cc1cc(C(=O)COC(=O)c2ccncc2)c(C)n1Cc1ccco1,-9,59*,-27,26*,41*,75*
O=C(NCCN1CCCCC1)[C@H]1[C@H](CO)[C@H]2Cn3c(cccc3=O)[C@@H]1N2C(=O)C1CCCCC1,.,.,20,.,.,.
